{"source": "paper PMC8384837", "about": "“Expanding the binding specificity for RNA recognition by a PUF domain”", "test_in_all_cases": "yeast three-hybrid, YBZ-1, SC-Leu-His + 0.5 mM 3-AT, 4 days", "details_in_all_cases": "tags: N-Gal4 AD-HA kept; label: inside an RPR1-promoter hybrid RNA with tandem MS2 sites; ssRNA", "key": {"[1]": {"biological_target": "PUM1 PUF domain R5-DQQ (Homo sapiens, UniProt Q14671 828-1176, C1007D;R1008Q)", "procedure,_shortened": "(§1)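 Repeat regions from input (SC-Leu) and selection (SC-Leu-His + 0.5 mM 3-AT) plates were PCR-amplified and Illumina-sequenced after four days of growth. The cells were strain YBZ-1 with a LexA–MS2 coat fusion and a HIS3 reporter, co-expressing Pumilio-1 PUF domain libraries and matching RNA elements from a centromeric plasmid. The interaction score is the log change in variant frequency from input to selection, taken in log2 with a pseudocount of 1 for absent variants.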"}, "[2]": {"biological_target": "PUM1 PUF domain R8-KRL (Homo sapiens, UniProt Q14671 828-1176, N1122K;Y1123R;Q1126L)", "procedure,_shortened": "as §1"}, "[3]": {"biological_target": "PUM1 PUF domain R4-NRM (Homo sapiens, UniProt Q14671 828-1176, H972R;Q975M)", "procedure,_shortened": "as §1"}, "[4]": {"biological_target": "PUM1 PUF domain R8-QWR (Homo sapiens, UniProt Q14671 828-1176, N1122Q;Y1123W;Q1126R)", "procedure,_shortened": "as §1"}, "[5]": {"biological_target": "PUM1 PUF domain R4-RHA (Homo sapiens, UniProt Q14671 828-1176, N971R;Q975A)", "procedure,_shortened": "as §1"}, "[6]": {"biological_target": "PUM1 PUF domain R5-RYW (Homo sapiens, UniProt Q14671 828-1176, C1007R;R1008Y;Q1011W)", "procedure,_shortened": "as §1"}, "[7]": {"biological_target": "PUM1 PUF domain R8-RWN (Homo sapiens, UniProt Q14671 828-1176, N1122R;Y1123W;Q1126N)", "procedure,_shortened": "as §1"}, "[8]": {"biological_target": "PUM1 PUF domain R2-RKA (Homo sapiens, UniProt Q14671 828-1176, N899R;Y900K;Q903A)", "procedure,_shortened": "as §1"}, "[9]": {"biological_target": "PUM1 PUF domain R3-RSH (Homo sapiens, UniProt Q14671 828-1176, C935R;R936S;Q939H)", "procedure,_shortened": "as §1"}, "[10]": {"biological_target": "PUM1 PUF domain R7-LTC (Homo sapiens, UniProt Q14671 828-1176, S1079L;N1080T;E1083C)", "procedure,_shortened": "as §1"}}}
{"sequence": "GGCUAGAACUAGUGGAUCCCCCGGCGCCCGGCGGCUCGAGCCCGGGUAAGUGUCAAUAGUCUGCAUGCCGCCGGGCGCCAUGCCUGCAGGUCGACUCUAGAAAACAUG", "values": [{"measurement": "binding signal", "setting": "[1]", "value": "5.11 log2 enrichment (interaction score)"}]}
{"sequence": "GGCUAGAACUAGUGGAUCCCCCGGCGCCCGGCGGCUCGAGCCCGGGUAAGUGUAAAUAGUCUGCAUGCCGCCGGGCGCCAUGCCUGCAGGUCGACUCUAGAAAACAUG", "values": [{"measurement": "binding signal", "setting": "[2]", "value": "1.26 log2 enrichment (interaction score)"}, {"measurement": "binding signal", "setting": "[3]", "value": "3.21 log2 enrichment (interaction score)"}, {"measurement": "binding signal", "setting": "[4]", "value": "4.74 log2 enrichment (interaction score)"}, {"measurement": "binding signal", "setting": "[5]", "value": "3.02 log2 enrichment (interaction score)"}, {"measurement": "binding signal", "setting": "[6]", "value": "2.33 log2 enrichment (interaction score)"}, {"measurement": "binding signal", "setting": "[1]", "value": "2.81 log2 enrichment (interaction score)"}, {"measurement": "binding signal", "setting": "[7]", "value": "4.57 log2 enrichment (interaction score)"}]}
{"sequence": "GGCUAGAACUAGUGGAUCCCCCGGCGCCCGGCGGCUCGAGCCCGGGUAAGUGUAAAGAGUCUGCAUGCCGCCGGGCGCCAUGCCUGCAGGUCGACUCUAGAAAACAUG", "values": [{"measurement": "binding signal", "setting": "[8]", "value": "7.14 log2 enrichment (interaction score)"}]}
{"sequence": "GGCUAGAACUAGUGGAUCCCCCGGCGCCCGGCGGCUCGAGCCCGGGUAAGCGUAAAUAGUCUGCAUGCCGCCGGGCGCCAUGCCUGCAGGUCGACUCUAGAAAACAUG", "values": [{"measurement": "binding signal", "setting": "[2]", "value": "3.37 log2 enrichment (interaction score)"}, {"measurement": "binding signal", "setting": "[4]", "value": "5.32 log2 enrichment (interaction score)"}, {"measurement": "binding signal", "setting": "[7]", "value": "0.65 log2 enrichment (interaction score)"}]}
{"sequence": "GGCUAGAACUAGUGGAUCCCCCGGCGCCCGGCGGCUCGAGCCCGGGUAAGUGUUAAUAGUCUGCAUGCCGCCGGGCGCCAUGCCUGCAGGUCGACUCUAGAAAACAUG", "values": [{"measurement": "binding signal", "setting": "[6]", "value": "3.92 log2 enrichment (interaction score)"}]}
{"sequence": "GGCUAGAACUAGUGGAUCCCCCGGCGCCCGGCGGCUCGAGCCCGGGUAAGUGUAAUUAGUCUGCAUGCCGCCGGGCGCCAUGCCUGCAGGUCGACUCUAGAAAACAUG", "values": [{"measurement": "binding signal", "setting": "[9]", "value": "3.41 log2 enrichment (interaction score)"}]}
{"sequence": "GGCUAGAACUAGUGGAUCCCCCGGCGCCCGGCGGCUCGAGCCCGGGUAAGUUUAAAUAGUCUGCAUGCCGCCGGGCGCCAUGCCUGCAGGUCGACUCUAGAAAACAUG", "values": [{"measurement": "binding signal", "setting": "[10]", "value": "3.36 log2 enrichment (interaction score)"}]}
